Here are results for 47 molecules from ChEMBL document CHEMBL4808148, “HDAC6 screening dataset using tau-based substrate in an enzymatic assay yields selective inhibitors and activators” (2021).

For orientation: inhibition means the change of the read-out against control, counted positive when it falls.

Out of some 5,600 compounds screened, about 390 (7%) showed an effect of 50% or more. The sample as a whole holds a higher share of strong results than the screen did. Non-standard residues stand in square brackets, D forms with d. Residues, ends and D or L forms follow the SMILES beside them. *: point of attachment. dPhe(4-NHCONH2) = NC(=O)Nc1ccc(C[C@@H](N)C(=O)O)cc1; Dihydroorotyl(S) = O=C1C[C@@H](C(=O)*)NC(=O)N1; dPhe(4-Cl) = N[C@H](Cc1ccc(Cl)cc1)C(=O)O; Phe(4-NH2) = Nc1ccc(C[C@H](N)C(=O)O)cc1; d2Nal = N[C@H](Cc1ccc2ccccc2c1)C(=O)O; Lys(iPr) = CC(C)NCCCC[C@H](N)C(=O)O; d3Pal = N[C@H](Cc1cccnc1)C(=O)O

The target of the assay is T1, Protein deacetylase HDAC6 (Homo sapiens) (UniProt Q9UBN7).
T1 sequence (whole entry): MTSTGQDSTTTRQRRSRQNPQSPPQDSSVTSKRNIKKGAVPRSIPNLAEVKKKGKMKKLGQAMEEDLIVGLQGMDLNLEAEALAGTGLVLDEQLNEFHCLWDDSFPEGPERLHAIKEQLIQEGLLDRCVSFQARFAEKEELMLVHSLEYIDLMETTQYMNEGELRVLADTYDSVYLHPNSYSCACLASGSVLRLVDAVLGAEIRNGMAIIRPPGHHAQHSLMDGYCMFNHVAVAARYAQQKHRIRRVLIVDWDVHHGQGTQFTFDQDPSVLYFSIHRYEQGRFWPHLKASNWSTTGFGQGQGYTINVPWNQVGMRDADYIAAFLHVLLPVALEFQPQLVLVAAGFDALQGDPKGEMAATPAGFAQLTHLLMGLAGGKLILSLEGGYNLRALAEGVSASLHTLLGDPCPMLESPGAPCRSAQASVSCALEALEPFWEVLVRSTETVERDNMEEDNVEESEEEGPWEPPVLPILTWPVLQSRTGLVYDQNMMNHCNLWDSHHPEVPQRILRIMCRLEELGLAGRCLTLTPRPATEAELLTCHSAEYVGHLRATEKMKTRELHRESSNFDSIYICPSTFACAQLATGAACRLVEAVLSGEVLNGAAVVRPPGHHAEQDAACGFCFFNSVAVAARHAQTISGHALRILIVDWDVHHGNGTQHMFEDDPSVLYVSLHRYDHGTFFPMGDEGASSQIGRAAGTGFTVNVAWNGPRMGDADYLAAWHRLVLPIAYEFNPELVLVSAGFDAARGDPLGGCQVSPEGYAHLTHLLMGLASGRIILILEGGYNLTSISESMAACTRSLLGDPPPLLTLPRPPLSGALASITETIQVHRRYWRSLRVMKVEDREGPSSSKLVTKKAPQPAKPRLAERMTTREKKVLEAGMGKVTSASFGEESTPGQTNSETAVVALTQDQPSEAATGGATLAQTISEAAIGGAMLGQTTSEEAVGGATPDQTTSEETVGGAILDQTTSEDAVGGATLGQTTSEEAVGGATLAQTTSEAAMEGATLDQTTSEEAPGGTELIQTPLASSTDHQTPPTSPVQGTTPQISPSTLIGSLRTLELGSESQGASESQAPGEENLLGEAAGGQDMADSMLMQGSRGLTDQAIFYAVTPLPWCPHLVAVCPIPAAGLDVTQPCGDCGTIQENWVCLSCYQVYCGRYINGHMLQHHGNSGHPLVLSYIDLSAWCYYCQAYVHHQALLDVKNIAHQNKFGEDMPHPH
As to conditions: at 10 µM.
For `CC(C)[C@@H]1CC[C@@H](C)C[C@@H]1P(=O)(c1ccccc1)c1ccccc1`, the inhibition is -9.96%.
In the case of `O=C(NCC1CCCCN1)c1cc(OCC(F)(F)F)ccc1OCC(F)(F)F` (configuration not stated) it was -2.24%; in that of `CC(=O)N[C@H](Cc1ccc2ccccc2c1)C(=O)N[C@H](Cc1ccc(Cl)cc1)C(=O)N[C@H](Cc1cccnc1)C(=O)N[C@@H](CO)C(=O)N[C@@H](Cc1ccc(NC(=O)[C@@H]2CC(=O)NC(=O)N2)cc1)C(=O)N[C@H](Cc1ccc(NC(N)=O)cc1)C(=O)N[C@@H](CC(C)C)C(=O)N[C@@H](CCCCNC(C)C)C(=O)N1CCC[C@H]1C(=O)N[C@H](C)C(N)=O` (Ac-[d2Nal][dPhe(4-Cl)][d3Pal]S[Phe(4-NH2)](Dihydroorotyl(S))[dPhe(4-NHCONH2)]L[Lys(iPr)]P[dA]-NH2), 33.2%.
With `CC1(C(=O)O)NCCc2cc(O)c(O)cc21` (configuration not stated), the inhibition stood at -7.17%.
Regarding `CCCc1c(OCCCCc2nnn[nH]2)ccc(C(C)=O)c1O`, the inhibition stood at 4.66%.
In the case of `O=C(Cc1ccc(-c2ccc(OCCN3CCOCC3)cc2)cn1)NCc1ccccc1` it was 9.75%; in that of `CCN1CCN(Cc2ccc(Nc3ncc(F)c(-c4cc(F)c5nc(C)n(C(C)C)c5c4)n3)nc2)CC1`, -7.99%.
As to `COc1ncc2cc(C(=O)Nc3cc(C(=O)NCc4cccc(Cl)c4)ccc3Cl)c(=O)[nH]c2n1`, the inhibition is 4.52%.
Consider `O=C(Nc1ccc(Oc2ccc(Cl)cn2)c(Cl)c1)c1ccccn1`, for which the inhibition was 44.2%.
`Cc1ccsc1/C=C/C1=NCCCN1C`: the inhibition amounted to 1.45%.
In the case of `COc1ccc(-c2coc3cc(O)cc(O)c3c2=O)cc1` it was 100%.
Take `O=C1NCCc2[nH]c(-c3ccncc3)cc21`: the inhibition worked out at -2.78%.
For the molecule `C[C@H](NC[C@H](O)CP(=O)(O)Cc1ccccc1)c1ccc(Cl)c(Cl)c1`, the inhibition came out at -2.08%.
`O=C(Nc1ccc([N+](=O)[O-])cc1O)Nc1ccccc1Br`: the inhibition stood at 101%.
Turning to `Nc1cc(C(F)(F)F)c(-c2nc(N3CCOCC3)nc(N3CCOCC3)n2)cn1`, the inhibition came out at -6.25%.
For the molecule `CCOc1cc2ncc(C#N)c(Nc3ccc(OCc4cccc(F)c4)c(Cl)c3)c2cc1NC(=O)/C=C/CN(C)C`, the inhibition came out at -4.4%.
In the case of `O=S(=O)(c1cccc2c(O)nccc12)N1CCCNCC1` it was 9.53%.
In the case of `O=c1c(-c2ccccc2)c1-c1ccccc1` it was 68.4%; in that of `CN1CCCN=C1COC(=O)C(O)(c1ccccc1)C1CCCCC1` (configuration not stated), -6.61%; in that of `CCCCc1nc2ccn(CC(=O)N(C)C)c(=O)c2n1Cc1ccc(-c2ccccc2-c2nnn[nH]2)cc1`, 0.96%.
For the molecule `O=C(Nc1ccc([N+](=O)[O-])cc1Cl)c1cc(Cl)ccc1O`, the inhibition amounted to 93.1%.
Consider `Clc1ccc(CCCOCCCN2CCCCC2)cc1`, for which the inhibition stood at 4.84%.
In the case of `CCNC(=O)[C@@H]1CCCN1C(=O)[C@H](CCCNC(=N)N)NC(=O)[C@H](CC(C)C)NC(=O)[C@@H](CC(C)C)NC(=O)[C@H](Cc1ccc(O)cc1)NC(=O)[C@H](CO)NC(=O)[C@H](Cc1c[nH]c2ccccc12)NC(=O)[C@H](Cc1c[nH]cn1)NC(=O)[C@@H]1CCC(=O)N1` it was 33.6%; in that of `CCCC(=O)OCOC(=O)C1=C(C)NC(C)=C(C(=O)OC)C1c1cccc(Cl)c1Cl` (configuration not stated), 44.1%; in that of `Cc1cc(O)c2c(c1)C(=O)c1cccc(O)c1C2=O`, 82.4%.
Consider `Cc1ccccc1/N=N/c1ccc(NC(=O)c2ccnn2C)c(C)c1`, for which the inhibition amounted to 36.7%.
For the molecule `CCOC(=O)c1ccc(N2NC(=O)/C(=C/c3ccc([N+](=O)[O-])o3)C2=O)cc1`, the inhibition worked out at 66.9%.
As to `CC/C(=C(/CC)c1ccc(O)cc1)c1ccc(O)cc1`, the inhibition was found to be 19.4%.
For the molecule `Clc1ccc2nsnc2c1NC1=NCCN1`, the inhibition was -9.25%.
As to `C#Cc1c[nH]c(=O)[nH]c1=O`, the inhibition was -6.92%.
For the molecule `NCCNc1ccc(NCCN)c2c1C(=O)c1ccncc1C2=O`, the inhibition stood at 98.7%.
For `CCCCCCCCOc1ccccc1C(=O)Nc1ccc(C(=O)OCC[N+](C)(CC)CC)cc1`, the inhibition amounted to -3.51%.
Regarding `C/C(=C\C(=O)Nc1ccccc1C(=O)O)c1ccc2ccccc2c1`, the inhibition was determined as 27.8%.
Turning to `CS(=O)(=O)c1ccc(-c2cc(Br)sc2-c2ccc(F)cc2)cc1`, the inhibition was -5.78%.
Regarding `O=c1cc(-c2ccccc2)oc2cc(O)cc(O)c12`, the inhibition was found to be 101%.
As for `Cc1cc(C)c(N(Cc2ccccc2)S(=O)(=O)c2ccc(OCCNC(=O)c3cc4ccccc4o3)cc2)c(C(=O)NO)c1`, the inhibition came out at 71.8%.
On to `CCCCNNC(=O)c1ccc(Br)cc1`, for which the inhibition is 35.4%.
Regarding `CC1=C(C(=O)Nc2cc3cn[nH]c3cc2F)C(c2ccc(C(F)(F)F)cc2)CC(=O)N1` (configuration not stated), the inhibition was 24.4%.
`c1ccc2cc(C3=NCCN3)ncc2c1`: the inhibition is 3.66%.
Turning to `O=C1c2c(O)cc(O)cc2O[C@H](c2ccc(O)c(O)c2)[C@H]1O`, the inhibition was found to be 10.8%.
In the case of `COc1ccc(S(=O)(=O)Nc2cccnc2Nc2ccc(O)cc2)cc1` it was 34.3%; in that of `Cc1cccc(C)c1NC(=O)c1ccccc1C(=O)O`, 2.75%; in that of `NS(=O)(=O)c1cc(C(=O)O)cc(N2CCCC2)c1Oc1ccccc1`, 1.91%.
Consider `CC(C)NCC(O)COc1ccc(CC(N)=O)cc1` (configuration not stated), for which the inhibition was 4.66%.
As for `C[C@@H]1O[C@@H](Oc2c(-c3cc(O)c(O)c(O)c3)oc3cc(O)cc(O)c3c2=O)[C@H](O)[C@H](O)[C@H]1O`, the inhibition is -6.79%.
With `C[C@H](NC(=O)/C(C#N)=C/c1ccc(O)c(O)c1)c1ccccc1`, the inhibition is 30.1%.
As to `N#Cc1ccncn1`, the inhibition was 5.74%.
